Laboratory results taken from the supplement of paper PMC11417369.
± gives the standard deviation of the averaged measurements. Whole data set: some 25,000 sequences, median “ln(normalized median fluorescence intensity)” near 8.9, cut for the highest 2% near 10. The entries come from a sample that favours the highest values as a whole.

system: PfAP2-LT AP2 domain (GST-tagged); experiment: gcPBM binding intensity (ln(normalized median fluorescence intensity)); higher = stronger DNA binding
In short: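 DNA-binding domains from P. falciparum, fused to GST and produced in E. coli, were put on an Agilent 4 × 180k double-stranded probe array for 1 h in 1× PBS holding 1% milk, 0.2 mg/ml BSA, 0.5% salmon testes DNA and 0.03% Triton X-100. Probes were primer-extended, 36 bp long and drawn from intergenic genomic regions, with negative controls included. After Alexa488 anti-GST antibody detection and a 488 nm scan, binding intensity was set as the highest Masliner-normalised natural-log median intensity across replicate spots of either probe orientation.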

**Q.** Which “gcPBM binding intensity (ln)” value does the source give for “AAAAAAGTAAAAAGTGCATGTAAAATATAAGTATCT [TGCATGCA_site55]” here?
**A.** 9.18 ± 0.61

**Q.** For “TTTTGTTGATTTATATCTGTAGGGTTTAATATAACA [XGTACX_negctrl_site174]”, which “gcPBM binding intensity (ln)” value is on record?
**A.** 8.51 ± 0.33

**Q.** How did the “gcPBM binding intensity (ln)” value turn out when “AAGCATACATCAAGCACACACACACCCACAGAGACA [CACACA_site4362]” was run?
**A.** 9.91 ± 0.22

**Q.** With “TACGTAAAAATAGGACGTACTTATTTAGAAACCATA [XGTACX_site2498]” as the sequence, how does the “gcPBM binding intensity (ln)” value read?
**A.** 8.72 ± 0.49

**Q.** How did the “gcPBM binding intensity (ln)” value turn out when “CATATAAATAAATACACACACACACGCCTTATAATT [CACACA_site7830]” was run?
**A.** 10.19 ± 0.078

**Q.** Which “gcPBM binding intensity (ln)” value does the source give for “TAAAAGGAGACATATACACACATATATATATATATA [CACACA_site5539]” here?
**A.** 10 ± 0.23

**Q.** How did the “gcPBM binding intensity (ln)” value turn out when “AAAAATAACATATAAACACACATATATATATATATA [CACACA_site3802]” was run?
**A.** 9.825 ± 0.0071

**Q.** For “TCTCATAGGAAACACACACACACACCCACATATATA [CACACA_site1738]”, which “gcPBM binding intensity (ln)” value is on record?
**A.** 10.1 ± 0.11

**Q.** “TGCACAGACGGACACACACACAACTAAAAAATAATG [CACACA_site5424]” was tested. Which “gcPBM binding intensity (ln)” value did it give?
**A.** 9.69 ± 0.61

**Q.** With “ATAAATCAAAGGCACACACACAAAAAAAAAAAAAAA [CACACA_site160]” as the sequence, how does the “gcPBM binding intensity (ln)” value read?
**A.** 9.62 ± 0.49

**Q.** For “AATGGGTAAACATACACACACACATATATATATATA [CACACA_site1991]”, which “gcPBM binding intensity (ln)” value is on record?
**A.** 10.2 ± 0.11

**Q.** For “TCAAAGCACAGATACACACACATATATATATATATA [CACACA_site287]”, which “gcPBM binding intensity (ln)” value is on record?
**A.** 10.18 ± 0.014

**Q.** “AAAAAAAAAAAAAACACACACACACGCATAAATATA [CACACA_site6217]” was tested. Which “gcPBM binding intensity (ln)” value did it give?
**A.** 9.95 ± 0.28

**Q.** For “AATGGTCTTTTCAACACACGTACATAAAAATATTAT [CACACA_site2571]”, which “gcPBM binding intensity (ln)” value is on record?
**A.** 8.79 ± 0.44

**Q.** Which “gcPBM binding intensity (ln)” value does the source give for “TAAATTTATAGACACACACACATATAAATAAATATA [CACACA_site6530]” here?
**A.** 9.71 ± 0.22

**Q.** Which “gcPBM binding intensity (ln)” value does the source give for “CTTATATATACATATACACACACACCCATATATATA [CACACA_site8705]” here?
**A.** 9.59 ± 0.13

**Q.** How did the “gcPBM binding intensity (ln)” value turn out when “TATATAAATAGACACACACACATATAAATATAAATA [CACACA_site6503]” was run?
**A.** 9.69 ± 0.32

**Q.** For “TTAAACCGTGGGAGCACACACACACCCAGACACATA [CACACA_site4337]”, which “gcPBM binding intensity (ln)” value is on record?
**A.** 9.7 ± 0.31

**Q.** For “CGTACATAATTTTAATCACACACAAACAAACACATA [CACACA_site7947]”, which “gcPBM binding intensity (ln)” value is on record?
**A.** 9.42 ± 0.34

**Q.** How did the “gcPBM binding intensity (ln)” value turn out when “TACATACACAGACACACACACATATAAATATAAATA [CACACA_site7641]” was run?
**A.** 9.78 ± 0.28

**Q.** How did the “gcPBM binding intensity (ln)” value turn out when “TTAAATAAGTAATTATGTACATATAATATTCTTTAT [XGTACX_site5280]” was run?
**A.** 8.6 ± 0.42

**Q.** “AAATTTTCACTTCAAAAACACACGTATTTTTTTCCT [CACACA_site3813]” was tested. Which “gcPBM binding intensity (ln)” value did it give?
**A.** 8.8 ± 0.47

**Q.** “AAAGGATATGGACACACACACACATATATATATATA [CACACA_site8686]” was tested. Which “gcPBM binding intensity (ln)” value did it give?
**A.** 10.5 ± 0.15

**Q.** For “ATTTAATTTTCCAAATGTACTTATATTTTTATGAAA [XGTACX_site6144]”, which “gcPBM binding intensity (ln)” value is on record?
**A.** 8.27 ± 0.4

**Q.** How did the “gcPBM binding intensity (ln)” value turn out when “AAAAAAAAAAAAAGTACACACATACAGATAAATATA [CACACA_site5067]” was run?
**A.** 9.16 ± 0.48

**Q.** “TATATATATATGTGCACACCAATTGTATGTAATATA [CACACA_site3889]” was tested. Which “gcPBM binding intensity (ln)” value did it give?
**A.** 9.32 ± 0.2

**Q.** “AAATAAAGCACACCGACACACACATATATATATATA [CACACA_site8256]” was tested. Which “gcPBM binding intensity (ln)” value did it give?
**A.** 10.03 ± 0.057

**Q.** How did the “gcPBM binding intensity (ln)” value turn out when “AGTATACACGAACACACACACACATATATAAATATA [CACACA_site6913]” was run?
**A.** 10.2 ± 0.4

**Q.** “AAAAAAAAAAAAAAAGCACACATCATATTTTAATTC [CACACA_site9109]” was tested. Which “gcPBM binding intensity (ln)” value did it give?
**A.** 8.87 ± 0.28

**Q.** Which “gcPBM binding intensity (ln)” value does the source give for “TATATATATAAATACACACACACACCGATATATATA [CACACA_site5408]” here?
**A.** 9.97 ± 0.11

**Q.** With “AAAATAACGAGTCAAACACACATATTTATATTTATA [CACACA_site7050]” as the sequence, how does the “gcPBM binding intensity (ln)” value read?
**A.** 8.95 ± 0.45

**Q.** With “ATAAATAAATACTAGGCACACACACCGATATATATA [CACACA_site8649]” as the sequence, how does the “gcPBM binding intensity (ln)” value read?
**A.** 9.76 ± 0.22

**Q.** For “TACAAACAGACATATACACACAAAAAAAAAATAAAA [CACACA_site2562]”, which “gcPBM binding intensity (ln)” value is on record?
**A.** 9.16 ± 0.43

**Q.** Which “gcPBM binding intensity (ln)” value does the source give for “CACAAACAAAAACACACACACACACCCACAAAAATG [CACACA_site2429]” here?
**A.** 10.2 ± 0.34

**Q.** Which “gcPBM binding intensity (ln)” value does the source give for “ATTCTATTATAATACACACCCAAATATTAAAAAGAT [CACACA_site2960]” here?
**A.** 8.99 ± 0.4

**Q.** With “TTTAAATATTTTATAGCATGCTACCAATATGTATAT [TGCATGCA_site291]” as the sequence, how does the “gcPBM binding intensity (ln)” value read?
**A.** 8.83 ± 0.52

**Q.** With “AAAAAAAACAAATACACACGCACACCGAAAAAAAAA [CACACA_site803]” as the sequence, how does the “gcPBM binding intensity (ln)” value read?
**A.** 9.6 ± 0.39

**Q.** How did the “gcPBM binding intensity (ln)” value turn out when “CATTATAAGAGACACACACACATATATAAATATGTA [CACACA_site6621]” was run?
**A.** 9.63 ± 0.38

**Q.** Which “gcPBM binding intensity (ln)” value does the source give for “TTTTTTTTTTTTTTTTTTTTTTTCTTTATTTTTTTT [CACACA_negctrl_site703]” here?
**A.** 8.16 ± 0.43

**Q.** How did the “gcPBM binding intensity (ln)” value turn out when “TAAATTAAAAAAAATACACACACACCGACACATATA [CACACA_site9084]” was run?
**A.** 9.84 ± 0.26

**Q.** How did the “gcPBM binding intensity (ln)” value turn out when “AAAAAAAAAATACATACACACACACCCACCCATATA [CACACA_site9187]” was run?
**A.** 10.18 ± 0.021

**Q.** With “TATACACCCTAAAATACACACACACCCACCCATATA [CACACA_site9380]” as the sequence, how does the “gcPBM binding intensity (ln)” value read?
**A.** 10.06 ± 0.078

**Q.** How did the “gcPBM binding intensity (ln)” value turn out when “CACCCATAAATATACACACGCACAACACAAAATAAA [CACACA_site2903]” was run?
**A.** 9.63 ± 0.41

**Q.** For “TATATATATATATAATGTACAAACTCCTTTATATAT [XGTACX_site4545]”, which “gcPBM binding intensity (ln)” value is on record?
**A.** 9.05 ± 0.2
